From PubChem
This excerpt belongs to a sample that is enriched for hits.
HIV RNase H inh-1: HIV-1 RT RNase H inhibitors, primary screen, biochemical, fluorescence | RT-RNase H RNA/DNA duplex cleavage | hit rate 1.9% among 65,000 | inhibition, % at 10 µM | AID 565, 2006; in the data active = inhibition above about 50%
HIV RNase H inh-2: HIV-1 RT RNase H inhibitors, retest, confirmation, biochemical | shares compounds with HIV RNase H inh-1 | Recombinant RT RNase H, fluorescent RNA/DNA duplex cleavage | inhibition, % at 10 µM | hit rate 39% among 1,000 | AID 651, 2007; in the data active = inhibition above about 48%; inconclusive = no clear call, values can overlap the other calls
Active calls of the source: *; ? = inconclusive.

SMILES	HIV RNase H inh-1	others
CC(=O)Nc1ccc(C(=O)CSc2nnc3scc(-c4ccccc4)n23)cc1	5
Cc1cc(NC(=O)C2CCC2)n(-c2ccccn2)n1	-14
CNS(=O)(=O)c1cc(OC)ccc1OC	0
Cc1cccc(OCCc2nnc(N)s2)c1C	-20
O=C(CCS(=O)(=O)Cc1ccccc1)Nc1nc2c(s1)CCCC2	-18
O=C(Nc1cccc(F)c1)c1c(F)c(F)c(F)c(F)c1F	-3
CCCn1c(N)c(C(=O)CN2CCN(S(=O)(=O)c3cccs3)CC2)c(=O)[nH]c1=O	-7
Cc1cc(NC(=O)c2cc(S(=O)(=O)N3CCCCC3)ccc2C)n(-c2ccccn2)n1	-2
Nn1c(SCC(=O)NC2CCCCC2)nnc1-c1ccc(Cl)cc1	3
Cc1cc2ncn(CCOc3ccccc3C#N)c2cc1C	-23
CCCc1nnc(NC(=O)c2c(O)c3cccc4c3n(c2=O)CC4)s1	5
COc1cccc(C(=O)OCC(=O)Nc2ccccc2N2CCOCC2)c1	-1
COc1ccc(NCc2cc3ccccc3[nH]c2=O)cc1	-6
Cc1noc(C)c1CSc1ncnc2ccccc12	-42
O=C(O)CCCCCCC1C(=O)NC(=O)N1CCC(O)C1CCCCC1 (stereo unspecified)	-2
CCOC(=O)C1CCN(C(=O)CSC2=NCCS2)CC1	-11
COc1cccc2cc(C(=O)C3=C(O)C(=O)N(CCCN4CCOCC4)C3c3ccncc3)oc12 (stereo unspecified)	-11
Cc1ccc(-c2nnn(CC(=O)N3CCCCC3)n2)c(-n2cnnn2)c1	82*	HIV RNase H inh-2=13
Cn1nc(C(=O)Nc2c(-c3ccccc3)nc3sccn23)c2ccccc2c1=O	7
COc1ccc(N2C(=O)C3CCCN3C2c2cccc(C)c2)cc1Cl (stereo unspecified)	-16
CCC(=O)N(Cc1cc(=O)[nH]c2ccccc12)c1cccc(C)c1	70*	HIV RNase H inh-2=2
Cc1ccc(CNC(=O)c2cc3c(=O)n(C)c4ccccc4c3n2C)o1	4
CCOC(=O)C(C)Sc1nc(-c2ccc(OC)cc2)nc2c1c(=O)n(C)c(=O)n2C (stereo unspecified)	38
COc1cccc(NC(=O)CN2C(=O)COc3ccc(Cl)cc32)c1	-1
COCCn1c(SCCN2CCOCC2)nc2c1c(=O)[nH]c(=O)n2C	88*	HIV RNase H inh-2=60*
SMILES	HIV RNase H inh-1	others
N#Cc1cc2c([nH]c1=S)CCCCCC2	81*	HIV RNase H inh-2=45
COc1ccccc1C(=O)Nc1nnc(-c2ccc3c(c2)CCCC3)o1	-31
Cn1nnc2cc(C(=O)N3CCN(c4ccccc4)CC3)ccc21	1
CS(=O)(=O)N(CCc1ccccc1)CC(=O)N1CCc2ccccc2C1	-11
COc1ccc(CCNC(=O)c2c(O)c3cccc4c3n(c2=O)CC4)cc1	83*	HIV RNase H inh-2=67*
Cn1c(=O)n(C)c2cc(S(=O)(=O)N3CCOCC3)ccc21	-6
O=C(O)c1ccccc1S(=O)(=O)NCC(O)COc1ccc(Br)cc1 (stereo unspecified)	-6
Cc1ccc(-c2nnn(CC(=O)N(Cc3ccccc3)C(C(=O)NC3CCCC3)c3ccncc3)n2)o1 (stereo unspecified)	-15
COc1cccc(/C=N/n2c(C)c3c(C)nnc(C)c3c2C)c1O	10
Cc1cc(C)nc(SCC(=O)Nc2cc(C)on2)n1	-17
O=C1c2ccccc2C(=O)N1Cc1nc2ccccc2c(=O)n1CCCN1CCOCC1	-10
CCn1c(SCC(N)=O)nnc1-c1ccc(OC)c(OC)c1	4
O=C(NC1CCCCCC1)C1CC(=O)N(Cc2ccccc2)C1 (stereo unspecified)	9
CCc1c(C)sc(NC(=O)c2cc(C)on2)c1C#N	-3
COc1ccc(N2CCN(c3ncnc4c3cnn4-c3ccc(C)cc3C)CC2)cc1	4
O=S(=O)(c1ccccc1F)N(Cc1ccco1)Cc1nnc(-c2ccccc2Br)o1	1
CCCCCCC(=O)N(O)C1CC(=O)N(c2ccc(Br)cc2)C1=O (stereo unspecified)	24
Cc1ccc(Cn2c(Sc3ncccn3)nc3c2c(=O)[nH]c(=O)n3C)cc1	4
CC(C)OC(=O)c1c(N)sc2c1CCCC2	87*	HIV RNase H inh-2=?
COC(=O)c1c(NC(=O)c2ccc(Br)o2)sc(C)c1C	74*	HIV RNase H inh-2=1
CC(=O)NC1(C(F)(F)F)C(=O)NC(C)=C1C#N (stereo unspecified)	-1
CC(=O)Nc1cccc(NC(=O)c2sc3ncn(CC(=O)N4CCCCC4)c(=O)c3c2C)c1	-21
CCCNC(=O)c1cc(-c2ccco2)on1	-5
CCc1ccccc1NC(=O)Cn1nnc(-c2cccnc2)n1	-6
Cc1ccc(-c2nc3cnccn3c2Nc2ccccc2)o1	88*	HIV RNase H inh-2=25
SMILES	HIV RNase H inh-1	others
Cc1ccc2nsnc2c1S(=O)(=O)N(Cc1cc2cccc(C)c2[nH]c1=O)CC1CCCO1 (stereo unspecified)	-5
Cc1cc(C)c2cc(CN(CC3CCCO3)S(=O)(=O)c3ccc4c(c3)OCCO4)c(=O)[nH]c2c1 (stereo unspecified)	-1
CC1=C(C)C(=O)N(c2ccc(C(=O)O)cc2)C1=O	-4
COC(=O)CSC1=C(C#N)C(c2ccccc2)CC(=O)N1 (stereo unspecified)	-3
Cc1cc(-c2ccccc2)nc2[n+]1CCN2C	3
CCn1c(SCC(=O)Nc2nonc2C)nnc1-c1ccco1	1
Cc1c(C(=O)c2no[n+]([O-])c2C(=O)c2cnn(C)c2C)cnn1C	-1
COc1ccc(C(=O)Nn2cnc3scc(-c4cccs4)c3c2=O)c(O)c1	2
COc1ccc(C(=O)Nc2nnc(-c3ccccc3)o2)cc1OC	-14
COC(=O)CSc1ncnc2c1sc1nc(-c3ccco3)c3c(c12)CC(C)(C)OC3	60*	HIV RNase H inh-2=43
CCOC(=O)C1=C(N)OC2=C(C(=O)CC(C)(C)C2)C1c1ccco1 (stereo unspecified)	-5
O=C(CSc1nnc(-c2ccco2)n1-c1ccccc1)N1CCOCC1	-20
CCC(C(=O)Nc1ccccc1OC)n1c(C(=O)OC)cc2ccsc21 (stereo unspecified)	-64
COc1ccccc1N1CCN(C(=O)c2ccc(S(=O)(=O)N3CCCCCC3)cc2)CC1	-20
CCSc1ccccc1C(=O)Nc1cccnc1	21
N#Cc1c(C(F)(F)F)cc(C2CC2)[nH]c1=O	1
CCCCn1c(N(CCOC(C)=O)C(C)=O)nc2ccccc21	-9
c1cc(Nc2ncnc3sccc23)cc(-c2nnc3n2CCCCC3)c1	4
Cn1cnnc1SCC(=O)N1CCC(Cc2ccccc2)CC1	-5
CCOC(=O)N1CCc2c(sc3c2C(=O)NC(c2ccc(-c4ccc(Cl)cc4)o2)N3)C1 (stereo unspecified)	74*	HIV RNase H inh-2=97*
O=C1c2ccccc2C(Nc2ccc3c(c2)OCCO3)N1Cc1ccccc1 (stereo unspecified)	-14
COc1ccc(NC(=O)c2cc(-c3cc(C)ccc3O)n[nH]2)cc1Cl	51*	HIV RNase H inh-2=5
Cc1ccccc1N1C(=O)CC(Sc2nnc(-c3ccccc3)o2)C1=O (stereo unspecified)	58*	HIV RNase H inh-2=45
O=C(NCc1ccco1)c1cc2nc(-c3ccc4c(c3)OCO4)cc(C(F)(F)F)n2n1	16
CCn1c(SCc2ccc(OC)cc2)nnc1-c1ccncc1	0
CCn1c(-c2ccc(F)cc2)n[nH]c1=S	-2
COc1ccccc1NC(=O)c1cc2ccc(O)cc2o/c1=N\O	-12
CCn1c(SCC(=O)c2ccc(O)c(O)c2)nnc1-c1ccccc1OC	81*	HIV RNase H inh-2=62*
